# In PubChem BioAssay (NCATS):
# Where “and” joins values, the source holds several entries; their conditions need not be identical. Equal values may be shown once. Values without a mark were called inactive. Records with an inconclusive call do not appear. Calls of active or inactive are those of the source. Unless noted, calls follow the shape of the dose curve; as a rule, active = well fitted curve in either direction with a large enough effect (not every such curve was filed as active); inconclusive = small, poorly fitted or top-dose-only effect, or another doubt; inactive = flat fitted curve, though single readings scatter.
# Assays:
# [1] = AP1 Signaling Pathway (AID 357); settings: ME-180 AP-1-bla reporter, EGF-induced, beta-lactamase ratio, 5 h; series mostly up to 17.2 µM;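 also: ME-180 reporter cells stimulated with EGF at its EC50 level; % is scaled to controls: 0 for no effect and ±100 for the full control effect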
# How it was run: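 AP-1-bla ME-180 cells, Opti-MEM + 0.5% dialyzed FBS, plated overnight 37 °C. Cpd titration + EC50 EGF, 5 h 37 °C. CCF4 2.5 h RT; ex 405, em 460/530 ratio → %activity, AC50.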
# [2] = target: Cytochrome P450 1A2 (Homo sapiens) (UniProt P05177); assay: p450-cyp1a2 (AID 410; calls by dose curve; also: potency is read from the fitted curve at half-maximal effect;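 as to activity change, negative = inhibition: -100% = full effect of reference inhibitor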); settings: recombinant CYP1A2, luciferin-ME demethylation, luminescence; series mostly up to 57 µM
# How it was run: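 Luminescent demethylation readout: Luciferin-ME (100uM, equal to Km) turned over by 20nM CYP1A2 for 60 min at room temperature after NADPH regeneration addition, following 10 min compound preincubation. Normalization used 57 uM furafylline as full inhibition.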
# [3] = NFAT Signaling Pathway (AID 444); settings: Jurkat NFAT-bla M1, carbachol, beta-lactamase ratio, 5 h;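 also: carbachol stimulus at about its EC50 of 1 µM final; % is scaled to controls: 0 for no effect and ±100 for the full control effect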
# How it was run: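 Read-out: CCF4 FRET ratio (460 nm/530 nm) after 1 h RT dye loading, used for %activity and AC50 from titration series. Cells: Jurkat NFAT-β-lactamase/M1 line, treated with compound plus 1 uM carbachol for 5 h, 37 °C.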
# [4] = Stat Signaling Pathway (AID 446); settings: ME-180 (cervical carcinoma) SIE beta-lactamase reporter, IL-6 stimulated, 5 h; series mostly up to 17.2 µM;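 also: ME-180 cervical cancer cells given 40 pM IL-6 alongside compound; SIE-controlled beta-lactamase reporter measured as 460/530 nm FRET emission ratio; % is scaled to controls: 0 for no effect and ±100 for the full control effect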
# How it was run: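 Overnight-plated ME-180 cells bearing a STAT Inducible Element beta-lactamase reporter; 5 h co-exposure to compound and 40 pM IL-6; values normalized to 300 pM IL-6 and 125 nM JAK inhibitor controls.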
# [5] = target: Glucocorticoid receptor (Homo sapiens) (UniProt P04150); assay: GR-EFC Redistribution (AID 451; calls by dose curve; also: potency is read from the fitted curve at half-maximal effect); settings: CHO-K1 GR-EFC translocation, beta-gal luminescence, 2 h
# How it was run: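 Translocation of GR-ED fusion to nuclear EA restores b-gal, read by luminescence after 1 h room-temperature detection. Engineered CHO-K1 biosensor cells, 1,000/well, exposed 2 h at 37 C to titrations up to 46 uM final.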
# [6] = target: Mitogen-activated protein kinase 10 (Mus musculus) (UniProt Q61831); assay: JNK3 AlphaScreen Assay (AID 530); settings: JNK3 lysate, c-Jun phosphorylation; series mostly up to 57.1 µM;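 also: kinase came from lysate of stimulated human HepG2 cells; signal reports phosphorylation of biotinylated GST-cJun 1-79 at Ser73 with 10 µM ATP; % is scaled to controls: 0 for no effect and ±100 for the full control effect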
# How it was run: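 qHTS titrations with 15 min compound pre-incubation before adding ATP (10 uM final). Read-out: AlphaScreen of Ser73-phosphorylated biotin-GST-cJun using HepG2 lysate JNK3 activated by IL-1β and TNFα.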
# [7] = Cell Viability - BJ (AID 421; calls by dose curve;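 also: potency is read from the fitted curve at half-maximal effect; cells exposed to compound for 40 hours at 37 °C before readout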); settings: BJ fibroblast viability, qHTS
# How it was run: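 Quantitative HTS: ATP depletion in BJ cells after 40 hr compound exposure in complete culture medium, detected with CellTiter-Glo; AC50 from standard Hill fits.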
# [8] = Cell Viability - Jurkat (AID 426;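 active = dose-dependent loss of cell ATP signal giving a full or clear fitted curve, ranked by lower potency value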;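 also: potency is read from the fitted curve at half-maximal effect; cells exposed to compound for 40 hours at 37 °C before ATP read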); settings: qHTS
# How it was run: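 Cytotoxicity taken as drop in cellular ATP (CellTiter-Glo luminescence, 20 min room temperature) after 40 hr, 37C treatment of 5000 Jurkat Clone E6-1 cells per well; concentration-response fitted with Hill equation for AC50.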
# [9] = Cell Viability - Hek293 (AID 427;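 active = compounds whose dose-response curve shows a full or clear partial loss of cell viability, called from curve shape rather than a numeric limit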;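 also: potency is read from the fitted curve at half-maximal effect; cells exposed to compound for 40 hours at 37 °C before reading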); settings: qHTS
# How it was run: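 AC50 values derive from Hill-modelled concentration-response of ATP-based luminescence, normalized between DMSO-only and 100 uM tamoxifen controls. Cells were exposed in complete culture medium for 40 hr at 37 °C before detection.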
# [10] = Cell Viability - HepG2 (AID 433; calls by dose curve;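 also: potency is read from the fitted curve at half-maximal effect; potency for ATP loss meaning cytotoxicity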); settings: qHTS
# How it was run: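 HepG2 hepatocellular carcinoma cells (1500/well) were treated with compounds for 40 h at 37 °C in complete medium; intracellular ATP was read by CellTiter-Glo luminescence. Data were normalized to DMSO and 100 uM tamoxifen, and AC50 came from Hill fits.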
# [11] = Cell Viability - MRC5 (AID 434; calls by dose curve;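 also: potency is read from the fitted curve at half-maximal effect; potency reflects cytotoxicity seen as loss of intracellular ATP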); settings: MRC5 lung fibroblast viability, qHTS
# How it was run: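 AC50 values come from Hill-equation fits of intracellular ATP loss, measured by CellTiter-Glo luminescence. Normal lung fibroblasts (MRC5) had 40 hr compound treatment at 37 C, normalized between DMSO and 100 uM tamoxifen.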
# [12] = Cell Viability - SK-N-SH (AID 435; calls by dose curve; also: potency is read from the fitted curve at half-maximal effect); settings: SK-N-SH neuroblastoma cell viability qHTS
# How it was run: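 SK-N-SH human neuroblastoma cells (1500/well) were exposed to compounds in complete medium for 40 h at 37 °C, and intracellular ATP was then measured by CellTiter-Glo luminescence. AC50 was taken from Hill fits, normalized to DMSO and 100 uM tamoxifen.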
# [13] = Cell Viability - N2a (AID 540; active = well fitted curve in the direction sought with a large enough effect; an effect the other way counts as inactive or inconclusive;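 also: plate controls were DMSO alone for no effect and tamoxifen control for full effect; nearly all actives have a fitted effect of over 45% in size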); settings: N2a mouse neuroblastoma cell viability; activity change, negative = cytotoxicity: at 92.2 µM (top of the series)
# How it was run: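 CellTiter-Glo ATP luminescence, read 20 min after reagent at room temperature, reported viability following 40 h compound treatment at 37 °C. N2a mouse neuroblastoma cells seeded 1500/well; Hill equation gave AC50.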
# [14] = Cell Viability - NIH 3T3 (AID 541; active = well fitted curve in the direction sought with a large enough effect; an effect the other way counts as inactive or inconclusive; also: nearly all actives have a fitted effect of over 25% in size; also: potency is read from the fitted curve at half-maximal effect;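 as to activity change, negative = cytotoxicity: plate controls were DMSO alone for no effect and tamoxifen positive control for full effect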); settings: NIH 3T3 cell viability, qHTS; activity change, negative = cytotoxicity: at 92.2 µM (top of the series)
# How it was run: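 Intracellular ATP (CellTiter-Glo luminescence, 20 min at room temperature) measured after 40 hr compound exposure at 37 °C of 1000 NIH 3T3 mouse fibroblasts/well in complete medium; AC50 derived by Hill-equation modelling of qHTS concentration-response curves.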
# [15] = Cell Viability - HUV-EC-C (AID 542; active = well fitted curve in the direction sought with a large enough effect; an effect the other way counts as inactive or inconclusive; also: % is scaled to controls: 0 for no effect and ±100 for the full control effect; nearly all actives have a fitted effect of over 35% in size); settings: HUV-EC-C endothelial cell viability, qHTS; series mostly up to 92.2 µM
# How it was run: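 CellTiter-Glo luminescence measured ATP loss in HUV-EC-C cells (1000/well) after 40 hr compound exposure at 37 °C, in complete culture medium. Concentration-response data were Hill-fitted to give AC50.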
# [16] = Cell Viability - H-4-II-E (AID 543; active = well fitted curve in the direction sought with a large enough effect; an effect the other way counts as inactive or inconclusive; also: nearly all actives have a fitted effect of over 35% in size; also: potency is read from the fitted curve at half-maximal effect); settings: H-4-II-E rat hepatoma viability; series mostly up to 92.2 µM
# How it was run: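 CellTiter-Glo luminescence (intracellular ATP) measured after 40 h compound exposure at 37 °C in H-4-II-E rat hepatoma cells seeded at 1500/well. Values are AC50s fitted with the standard Hill equation.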
# [17] = Cell Viability - SH-SY5Y (AID 544; active = well fitted curve in the direction sought with a large enough effect; an effect the other way counts as inactive or inconclusive; also: nearly all actives have a fitted effect of over 55% in size; also: potency is read from the fitted curve at half-maximal effect;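 as to viability change, negative = cytotoxic: 0% = DMSO alone and -100% = 100 µM tamoxifen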); settings: SH-SY5Y neuroblastoma cell viability; viability change, negative = cytotoxic: at 92.2 µM (top of the series)
# How it was run: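 Cytotoxicity measured via ATP-dependent luciferase luminescence (CellTiter-Glo) following 40 h, 37 °C exposure of 1500 SH-SY5Y cells per well. Concentration-response data were fitted with the standard Hill equation to give AC50.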
# [18] = Cell Viability - Renal Proximal Tubule (AID 545; active = well fitted curve in the direction sought with a large enough effect; an effect the other way counts as inactive or inconclusive;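 also: 0% = DMSO only and -100% = 100 µM tamoxifen; nearly all actives have a fitted effect of over 40% in size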); settings: renal proximal tubule cells viability, primary cells of rat origin; series mostly up to 91.7 µM
# How it was run: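 Primary rat renal proximal tubule cells (1000/well) were treated with compounds for 40 hr at 37 °C in complete medium. Intracellular ATP was measured by CellTiter-Glo luminescence, and AC50 values came from Hill-equation fits of concentration-response data.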
# [19] = target: Glucocorticoid receptor (Homo sapiens) (UniProt P04150); assay: GR-GFP Redistribution (AID 450;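 active = compounds whose dose series gives a full or clear partial fitted curve of increased nuclear translocation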; also: potency is read from the fitted curve at half-maximal effect); settings: U2OS GR-GFP nuclear translocation, laser cytometry, 2 h
# Glucocorticoid receptor (Homo sapiens), sequence (P04150 whole entry, looked up, the tested form may be a part): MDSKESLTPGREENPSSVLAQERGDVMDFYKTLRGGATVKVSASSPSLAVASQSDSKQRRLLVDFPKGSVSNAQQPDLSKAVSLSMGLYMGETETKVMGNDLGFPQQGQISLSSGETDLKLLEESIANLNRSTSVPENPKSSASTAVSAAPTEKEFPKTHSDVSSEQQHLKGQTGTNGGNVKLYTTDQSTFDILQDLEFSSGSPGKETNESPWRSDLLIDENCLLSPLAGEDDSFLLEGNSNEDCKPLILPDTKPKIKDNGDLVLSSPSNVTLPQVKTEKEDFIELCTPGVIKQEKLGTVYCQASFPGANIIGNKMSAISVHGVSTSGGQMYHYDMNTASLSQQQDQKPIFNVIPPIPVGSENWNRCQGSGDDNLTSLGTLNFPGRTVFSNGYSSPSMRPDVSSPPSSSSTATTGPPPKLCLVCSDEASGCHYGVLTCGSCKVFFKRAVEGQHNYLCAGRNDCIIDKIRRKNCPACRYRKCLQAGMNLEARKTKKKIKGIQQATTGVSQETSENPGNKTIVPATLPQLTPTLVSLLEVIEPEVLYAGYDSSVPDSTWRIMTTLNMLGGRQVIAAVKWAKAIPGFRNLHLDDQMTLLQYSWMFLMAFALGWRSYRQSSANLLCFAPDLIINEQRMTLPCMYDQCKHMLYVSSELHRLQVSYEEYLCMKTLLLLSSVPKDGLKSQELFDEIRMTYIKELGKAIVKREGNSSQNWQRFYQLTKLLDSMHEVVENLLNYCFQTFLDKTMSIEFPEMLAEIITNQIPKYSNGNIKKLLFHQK
# Cytochrome P450 1A2 (Homo sapiens), sequence (P05177 whole entry, looked up): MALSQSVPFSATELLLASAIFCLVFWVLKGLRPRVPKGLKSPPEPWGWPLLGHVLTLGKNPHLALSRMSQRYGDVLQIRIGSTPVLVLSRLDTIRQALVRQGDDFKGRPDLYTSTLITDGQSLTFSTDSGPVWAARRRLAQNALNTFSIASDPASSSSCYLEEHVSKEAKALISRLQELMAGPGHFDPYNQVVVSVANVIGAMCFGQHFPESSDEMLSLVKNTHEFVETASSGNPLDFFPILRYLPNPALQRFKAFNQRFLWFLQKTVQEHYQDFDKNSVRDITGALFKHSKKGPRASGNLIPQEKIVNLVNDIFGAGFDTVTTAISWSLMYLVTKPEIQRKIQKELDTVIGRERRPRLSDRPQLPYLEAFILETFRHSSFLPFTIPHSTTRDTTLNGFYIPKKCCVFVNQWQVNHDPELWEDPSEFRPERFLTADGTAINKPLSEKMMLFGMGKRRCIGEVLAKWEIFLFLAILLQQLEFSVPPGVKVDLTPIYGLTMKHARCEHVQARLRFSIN
SMILES,outcome [1],Potency [2],"activity change, negative = inhibition ([3]; at 17.2 µM (top of the series))","activity change, negative = inhibition ([3]; at 38 µM (top of the series))",outcome [4],Potency [5],outcome [6],Potency [7],Potency [8],Potency [9],Potency [10],Potency [11],Potency [12],"activity change, negative = cytotoxicity [13]",Potency [14],outcome [15],Potency [16],Potency [17],Potency [18],Potency [19]
CC[N+](CC)(CC)CCOc1cccc(OCC[N+](CC)(CC)CC)c1OCC[N+](CC)(CC)CC,inactive,inactive,-15.9%,-22%,inactive,> 46 µM and > 20.6 µM,inactive,,,,,,,,,,,,,
COc1ccc2[nH]cc(CCNC(C)=O)c2c1,inactive,,-17.4%,14.9%,inactive,> 46 µM and > 20.6 µM,inactive,> 92 µM,> 92 µM,> 92 µM,> 92 µM,> 92 µM,> 92 µM,-15.6% and 3.75%,inactive,inactive,inactive,inactive,inactive,
Clc1ccc2c(c1)C(N1CCNCC1)=Nc1ccccc1O2,inactive,12.6 µM (active) and 3.98 µM (active),,,inactive,> 46 µM and > 20.6 µM,inactive,,,,,,,,,,,,,
O=C1N(c2ccccc2)c2ccccc2C1(Cc1ccncc1)Cc1ccncc1,inactive,15.8 µM (active),,-6.55%,inactive,> 46 µM,inactive,,,,,,,,,,,,,
CN1CCC(=C2c3ccccc3C=Cc3ccccc32)CC1,inactive,inactive,-67.8% (active),,inactive,> 46 µM and > 20.6 µM,inactive,,,,,,,,,,,,,> 46 µM and > 20.6 µM
O=c1[nH]cc(F)c(=O)[nH]1,inactive,inactive,,18.8%,inactive,> 46 µM,inactive,> 92 µM,> 92 µM,> 92 µM,> 92 µM,> 92 µM,9.55 µM,-18.1%,0.316 µM (active),inactive,0.631 µM (active),15.8 µM (active),,> 46 µM
COc1ccc2c(c1)c(CC(=O)O)c(C)n2C(=O)c1ccc(Cl)cc1,inactive,10 µM (active),-5.62% and 13.9%,8.92%,inactive,> 46 µM and > 20.6 µM,inactive,> 92 µM,> 92 µM,> 92 µM,> 92 µM,> 92 µM,> 92 µM,0.758%,inactive,inactive,inactive,inactive,inactive,
CN1CCN(CCCN2c3ccccc3Sc3ccc(Cl)cc32)CC1,inactive,1 µM (active) and 2.51 µM (active),-28.9%,,inactive,,inactive,,,,,,,,,,,,,
Cn1cnc2c1c(=O)[nH]c(=O)n2C,inactive,,-1.3% and 20%,4.74%,inactive,> 46 µM and > 20.6 µM,inactive,,,,,,,,,,,,,> 46 µM and > 20.6 µM
Cn1c(=O)c2c(ncn2C)n(C)c1=O,inactive,inactive,,3.94%,inactive,> 46 µM,inactive,> 92 µM,> 92 µM,> 92 µM,> 92 µM,> 92 µM,> 92 µM,4.95%,inactive,inactive,inactive,inactive,inactive,
NCCS(=O)(=O)O,inactive,,,3.83%,inactive,> 46 µM,inactive,> 92 µM,> 92 µM,> 92 µM,> 92 µM,> 92 µM,> 92 µM,-1.66%,inactive,inactive,inactive,inactive,inactive,
NC(=O)OCC(COC(N)=O)c1ccccc1,inactive,inactive,3.58%,8.56%,inactive,> 46 µM,inactive,,,,,,,,,,,,,
